The structures appear in SMILES notation. The whole screen tested about 1,000 compounds, of which about 250 (25%) were called active. Not shown: some 31% with an inconclusive outcome. Not all results are given here. Potency and affinity values are given separately. A number with no mark means an inactive call. No rule for the calls is given here.

The assay is described as follows: T. gondii intracellular growth, IFN-gamma absent, dose response, cell-based (AID 1259420).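 Also: host cells were HeLa; final incubation lasted 72 hours.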 The conditions noted are these: Toxoplasma gondii growth in host cells, no IFN-gamma.

Turning to `C[C@H]1[C@H](NC(=O)/C(=N\OC(C)(C)C(=O)O)c2csc(N)n2)C(=O)N1S(=O)(=O)O`, the max activity (at 19.5 µM unless noted) is -8.75% [at 1.35 µM].

For the compound `OC[C@H]1[C@H](c2ccc(C#Cc3ccccc3F)cc2)[C@H]2CN(CC3CCOCC3)CCCCN21`, the max activity (at 19.5 µM unless noted) is 7.1% [at 0.16 µM].

Regarding `OC[C@@H]1[C@@H](c2ccc(C#Cc3ccccc3F)cc2)[C@H]2CN(CC3CCOCC3)CCCCN12`, the max activity (at 19.5 µM unless noted) is 24.4%.

As to `CCS(=O)(=O)N1CC(=O)N2[C@H](CO)[C@@H](c3ccc(-c4cccc(F)c4)cc3)[C@@H]2C1`, the max activity is, setting by setting: (at 0.6 µM) 7.66%; (at 1.2 µM) -9.75%.

Consider `CCS(=O)(=O)N1[C@H](CO)[C@@H](c2ccc(C#Cc3ccccc3F)cc2)[C@@H]1C#N`, for which the max activity (at 19.5 µM unless noted) is 10.1% [at 2.35 µM].

Consider `CCc1cnc(N2[C@H](C#N)[C@@H](c3ccc(C#Cc4ccccc4F)cc3)[C@H]2CO)s1`, for which the max activity was 8.24% (at 10 µM) and 32.4% (at 19.5 µM).

For `CCc1cnc(N2[C@@H](C#N)[C@@H](c3ccc(C4=CCCCC4)cc3)[C@@H]2CO)s1`, under “at 19.5 µM unless noted”, the max activity was -7.27%.

With `CCC(=O)N1CC(=O)N2[C@@H](CO)[C@@H](c3ccc(C#CCC(C)C)cc3)[C@@H]2C1`, under “at 19.5 µM unless noted”, the max activity was 8.67% [at 0.3 µM].

Regarding `O=C(NC1CCCCC1)N1C[C@@H]2N[C@H](C1)C2c1ccc(-c2ccc(F)cc2)cc1` (stereo not given in full), under “at 19.5 µM unless noted”, the max activity is 22.3% [at 10 µM].

For the compound `COC[C@@H]1CN(CC2CC2)C[C@@]12CCN(CCc1ccccc1)C2`, the max activity (at 19.5 µM unless noted) is 18.3%.

Take `N#Cc1cccc(-c2ccc3c(c2)[C@@H]2[C@@H](CCN2C(=O)c2ccccc2F)[C@@H](CO)N3)c1`: the max activity (at 19.5 µM unless noted) was -14.2% [at 1.2 µM].

Consider `Cc1ccccc1S(=O)(=O)N1CCCCN2[C@H](CO)[C@H](c3ccc(C#CCN(C)C)cc3)[C@H]2C1`, for which the max activity (at 19.5 µM unless noted) is 8.8%.

As for `CCN1CC(C(=O)O)CN2CCN(C(=O)c3ccncc3F)CC2C1` (stereo not given), the max activity (at 19.5 µM unless noted) was -9.96% [at 1.2 µM].

Consider `CC[C@H](C(=O)N1CCCC[C@H]1C(=O)O[C@H](CCc1ccc(OC)c(OC)c1)c1cccc(OCC(=O)NCCNC(=O)COc2cccc([C@@H](CCc3ccc(OC)c(OC)c3)OC(=O)[C@@H]3CCCCN3C(=O)[C@@H](CC)c3cc(OC)c(OC)c(OC)c3)c2)c1)c1cc(OC)c(OC)c(OC)c1`, for which the max activity (at 19.5 µM unless noted) is -10.8% [at 5 µM].

Take `C1=CC[C@H]2CN(c3ncnc4[nH]ccc34)C[C@H]2C1`: the max activity (at 19.5 µM unless noted) is 15.7% [at 10 µM].

As for `CCN1CCn2c(-c3cccc(F)c3)cnc2C12CCN(c1ncccn1)CC2`, where the note is “at 19.5 µM unless noted”, the max activity was -16.6% [at 2.6 µM].

As to `FC(F)(F)C1CN(c2cc(-c3ccccc3)nc3ccccc23)CCO1` (stereo not given), the max activity (at 19.5 µM unless noted) was -8.74% [at 1.2 µM].

Regarding `Fc1ccc(F)c(CN2[C@@H]3CNC[C@H]2C3c2ccc(-c3ccncc3)cc2)c1` (stereo not given in full), the max activity was -17.4% (at 0.16 µM) and -4.19% (at 10 µM).

Consider `C/C=C/c1ccc(C2[C@H]3CNC[C@@H]2N3Cc2ccc3c(c2)OCO3)cc1` (stereo not given in full), for which the max activity (at 19.5 µM unless noted) is 11.3%.

Regarding `C[C@@H]1CN([C@@H](C)CO)C(=O)Cc2cc(NS(=O)(=O)c3ccc(Cl)cc3)ccc2O[C@@H]1CN(C)C(=O)Nc1ccc(C(F)(F)F)cc1`, under “at 19.5 µM unless noted”, the max activity was 23.3%.

As for `CC(C)N1CCC(c2ccnc3c(C(=O)N4CCCN(C)CC4)ncn23)CC1`, the max activity (at 19.5 µM unless noted) was -10.4% [at 5 µM].

Take `COCC(=O)N1[C@H](C#N)[C@H](c2ccc(C#CCC3CCCC3)cc2)[C@@H]1CO`: the max activity (at 19.5 µM unless noted) was 6.51% [at 10 µM].

With `N#C[C@@H]1[C@@H](c2ccc(C#Cc3cccnc3)cc2)[C@@H](CO)N1C(=O)NC1CCCCC1`, the max activity (at 19.5 µM unless noted) was -10.9%.

`C/C=C/c1ccc([C@H]2[C@H](CO)N3C(=O)CN(C(=O)NC4CCCCC4)C[C@@H]23)cc1`: the max activity (at 19.5 µM unless noted) was -12.8%.

On to `N#C[C@@H]1[C@H](c2ccc(-c3cccc(F)c3)cc2)[C@@H](CO)N1C(=O)NC1CCCC1`, for which, for the setting “at 19.5 µM unless noted”, the max activity is 22.7%.

`N#C[C@H]1[C@H](c2ccc(-c3cccc(F)c3)cc2)[C@H](CO)N1C(=O)NC1CCCC1`: the max activity (at 19.5 µM unless noted) was 27.1%.

In the case of `N#C[C@H]1[C@@H](c2ccc(-c3cccc(F)c3)cc2)[C@H](CO)N1C(=O)NC1CCCC1`, the max activity is -11.5% (at 1.2 µM) and 14.4% (at 19.5 µM).

Take `CCC(C)NC(=O)Cn1c(=O)c(S(=O)(=O)c2ccccc2)cc2ccccc21` (stereo not given): the max activity (at 19.5 µM unless noted) was -6.38% [at 1.2 µM].

Turning to `COc1ccc(CN2C[C@@H]3CN(Cc4cnn(C)c4)C[C@H]3C2=O)cc1`, the max activity (at 19.5 µM unless noted) is -13% [at 10 µM].

Turning to `Cc1cccc(S(=O)(=O)N2C[C@H]3[C@@H](c4ccccc42)[C@@H](CO)N3C(=O)c2ccccc2)c1`, for the setting “at 19.5 µM unless noted”, the max activity is 6.73% [at 0.16 µM].

On to `COCCC(=O)N1C[C@H](OCc2ccccn2)[C@@H]2COC[C@@H]21`, for which the max activity (at 19.5 µM unless noted) was -16.7% [at 0.3 µM].

In the case of `Oc1cccc(-c2nccn2-c2cccc(-c3ccn[nH]3)c2)c1`, the max activity (at 19.5 µM unless noted) was -6.88% [at 10 µM].

As to `O=S(=O)(Cc1ccccc1)N1CC2CN(Cc3cccc(Cl)c3)CC2C1` (stereo not given), for the setting “at 19.5 µM unless noted”, the max activity is 19.1%.

With `Cc1ccccc1-c1ccc([C@H]2[C@@H](CO)N3C(=O)CN(C(=O)c4ccncc4)C[C@H]23)cc1`, the max activity (at 19.5 µM unless noted) is -12.2% [at 5 µM].

Consider `CC(C)CNc1nc2c(cc1C(=O)NC(C)C)CCN(c1ccncn1)CC2`, for which the max activity (at 19.5 µM unless noted) was -10.6% [at 5 µM].

As to `COc1ccccc1-c1ccc([C@@H]2[C@@H](CO)N3CCCCN(C(=O)c4cccnc4)C[C@@H]23)cc1`, the max activity (at 19.5 µM unless noted) was -4.65% [at 5 µM].

On to `COc1ccccc1-c1ccc([C@@H]2[C@H]3CN(C(=O)c4cccnc4)CCCCN3[C@H]2CO)cc1`, for which the max activity (at 19.5 µM unless noted) is 9.09% [at 0.16 µM].

Regarding `COc1ccccc1-c1ccc([C@@H]2[C@H](CO)N3CCCCN(C(=O)c4cccnc4)C[C@@H]23)cc1`, the max activity (at 19.5 µM unless noted) was 16.2%.

With `O=C(Nc1ccccc1F)N1CCCCN2[C@H](C1)[C@H](c1ccc(/C=C/c3ccccc3)cc1)[C@@H]2CO`, the max activity (at 19.5 µM unless noted) was 13.2%.

Take `CCN1C(=O)CO[C@H]2CN(C(=O)c3cnc4ccccc4c3)C[C@@H]21`: the max activity (at 19.5 µM unless noted) was -7.5% [at 0.16 µM].

In the case of `Cn1cnc2c1C(C(=O)O)CN(C(=O)c1ccsc1)C2` (stereo not given), under “at 19.5 µM unless noted”, the max activity was -15.3% [at 10 µM].

The values above are taken from PubChem BioAssay AID1259420 (Broad Institute, 2018).
